Measurements as given in PubChem BioAssay AID1159580 (chemical genetic matrix, 2015).
“And” between values parts separate entries of the source, which are not always exact repeats. Equal values may be shown once. Among all 5,500 compounds or so, about 2,000 (36%) were called active. Roughly 18% stayed inconclusive and do not appear here. Rule as the data show it: active = normalized growth mostly below about 0.91 (no sharp cut-off); inconclusive = no clear call, values can overlap the other calls; inactive = mostly above about 0.92. The list shows a part of the results.

Assay: chemical genetic growth profiling, strain panel (AID 1159580);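 also: tested at 20 µM; growth read once vehicle control cultures reached saturation at 30 °C; 1 = growth at the plate median or of vehicle wells; lower values mean less growth of the strain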
Conditions: S. cerevisiae deletion strains, growth OD

Measured: normalized growth

COc1c(OC)c2occc2c2oc(=O)ccc12
active: locus YDL192W, strain arf1, stronger effect = lower value 0.866 | locus YDR162C, strain NBP2, stronger effect = lower value 0.822 | locus YDR195W, strain ref2 1.14 [resistant] | locus YDR502C, strain sam2, stronger effect = lower value 0.918 | locus YER155C, strain BEM2 (second series), stronger effect = lower value 0.832 | locus YGR135W, strain pre9, stronger effect = lower value 0.881
0.785 (active) and 0.957 (inactive): locus YJL095W, strain BCK1, stronger effect = lower value
inactive: locus YAL021C, strain ccr4, stronger effect = lower value 0.988 | locus YAL026C, strain drs2, stronger effect = lower value 0.987 | locus YAL030W, strain snc1, stronger effect = lower value 0.99 | locus YBL061C, strain skt5, stronger effect = lower value 0.979 | locus YBR009C, strain hhf1, stronger effect = lower value 0.958 | locus YBR021W, strain FUR4, stronger effect = lower value 1.01 | locus YBR023C, strain chs3, stronger effect = lower value 0.976 | locus YBR171W, strain sec66, stronger effect = lower value 0.973 | locus YBR229C, strain ROT2, stronger effect = lower value 0.967 | locus YBR231C, strain swc5, stronger effect = lower value 0.96 | locus YBR279W, strain paf1, stronger effect = lower value 0.973 | locus YCL011C, strain gbp2, stronger effect = lower value 0.979 | locus YCL016C, strain dcc1, stronger effect = lower value 0.98 | locus YCL029C, strain bik1, stronger effect = lower value 0.983 | locus YCL061C, strain MRC1, stronger effect = lower value 0.978 | locus YCL069W, strain vba3, stronger effect = lower value 0.989 | locus YCR088W, strain abp1, stronger effect = lower value 0.987 | locus YDL005C, strain med2, stronger effect = lower value 0.998 | locus YDL035C, strain GPR1, stronger effect = lower value 0.924 | locus YDL040C, strain nat1, stronger effect = lower value 0.981 | locus YDL074C, strain BRE1, stronger effect = lower value 0.86 | locus YDL101C, strain DUN1, stronger effect = lower value 0.949 | locus YDL134C, strain PPH21, stronger effect = lower value 0.948 | locus YDL185W, strain tfp1, stronger effect = lower value 0.945 | locus YDR001C, strain nth1, stronger effect = lower value 0.973 | locus YDR069C, strain doa4, stronger effect = lower value 1 | locus YDR101C, strain arx1, stronger effect = lower value 0.927 | locus YDR137W, strain rgp1, stronger effect = lower value 0.952 | locus YDR159W, strain sac3, stronger effect = lower value 1.01 | locus YDR297W, strain sur2, stronger effect = lower value 0.974 | locus YDR318W, strain mcm21, stronger effect = lower value 0.95 | locus YDR334W, strain swr1, stronger effect = lower value 0.967 | locus YDR335W, strain msn5, stronger effect = lower value 0.978 | locus YDR388W, stronger effect = lower value 0.959 | locus YDR392W, strain spt3, stronger effect = lower value 0.765 | locus YEL003W, strain gim4, stronger effect = lower value 0.982 | locus YEL037C, strain rad23, stronger effect = lower value 0.981 | locus YEL061C, strain CIN8 (second series), stronger effect = lower value 0.984 | locus YEL061C, strain CIN8, stronger effect = lower value 0.963 | locus YER015W, strain faa2, stronger effect = lower value 0.972 | locus YER016W, strain bim1, stronger effect = lower value 0.984 | locus YER110C, stronger effect = lower value 0.949 | locus YER111C, strain swi4, stronger effect = lower value 0.992 | locus YER155C, strain BEM2, stronger effect = lower value 0.962 | locus YER167W, strain BCK2, stronger effect = lower value 0.97 | locus YFR010W, strain ubp6, stronger effect = lower value 0.98 | locus YGL078C, strain dbp3, stronger effect = lower value 0.979 | locus YGL086W, strain mad1, stronger effect = lower value 0.937 | locus YGL167C, strain pmr1, stronger effect = lower value 0.975 | locus YGL173C, strain kem1, stronger effect = lower value 0.986 | locus YGL227W, strain vid30, stronger effect = lower value 0.994 | locus YGL240W, strain doc1, stronger effect = lower value 0.931 | locus YGL248W, strain PDE1, stronger effect = lower value 0.95 | locus YGL253W, strain hxk2, stronger effect = lower value 0.956 | locus YGR078C, strain PAC10, stronger effect = lower value 0.882 | locus YGR252W, strain gcn5, stronger effect = lower value 0.802 | locus YHR013C, strain ard1, stronger effect = lower value 1.01 | locus YHR027C, strain rpn1, stronger effect = lower value 0.984 | locus YHR030C, strain SLT2, stronger effect = lower value 0.945 and 0.955 | locus YHR079C, strain IRE1 (second series), stronger effect = lower value 0.977 | locus YHR079C, strain IRE1, stronger effect = lower value 0.944 | locus YHR094C, strain hxt1, stronger effect = lower value 0.985 | locus YHR129C, strain ARP1, stronger effect = lower value 0.959 | locus YHR142W, strain chs7, stronger effect = lower value 0.904 | locus YHR200W, strain rpn10, stronger effect = lower value 0.923 | locus YIL066C, strain RNR3, stronger effect = lower value 0.88 | locus YIL073C, strain SPO22, stronger effect = lower value 0.955 | locus YIL125W, strain kgd1, stronger effect = lower value 0.979 | locus YIR030C, strain dcg1, stronger effect = lower value 0.962 | locus YJL092W, strain hpr5, stronger effect = lower value 0.972 | locus YJL095W, strain BCK1 (second series), stronger effect = lower value 0.974 | locus YJL115W, strain asf1, stronger effect = lower value 0.984 | locus YJL129C, strain trk1, stronger effect = lower value 0.993 | locus YJL134W, strain LCB3, stronger effect = lower value 0.967 | locus YJL154C, strain vps35, stronger effect = lower value 0.987 | locus YJL164C, strain tpk1, stronger effect = lower value 0.966 | locus YJL166W, strain qcr8, stronger effect = lower value 0.945 | locus YJL168C, strain set2, stronger effect = lower value 0.977 | locus YJL187C, strain SWE1 (second series), stronger effect = lower value 0.947 | locus YJL187C, strain SWE1, stronger effect = lower value 0.973 | locus YJR043C, strain POL32, stronger effect = lower value 0.887
